Screening results deposited in PubChem by National Center for Advancing Translational Sciences (NCATS).
Sampled rows, rich in hits. Any-hit rate of the full collection: about 6.5%.
Lassa entry inh – inhibitors of Lassa virus binding or cell entry; Lassa virus pseudotype entry inhibition, cell reporter; actives 1.2% (n = 300,000); AID 540256; Potency, µM (highest dose often 37.9 µM), without a hit: top-dose activity change, negative = inhibition, hits mostly inhibitors; calls by dose curve; tested in HEK293 cells; also: potency is read from the fitted curve at half-maximal effect; nearly all actives have a fitted effect of over 50% in size
Marburg entry inh – inhibitors of Marburg virus binding or cell entry. actives 1.8% (n = 300,000). Potency, µM (doses to about 37.8 µM), for inactives: at the top dose activity change, negative = inhibition, most hits filed as inhibitors. Marburg virus pseudotyped entry inhibition, cell reporter; calls by dose curve; tested in HEK293 cells; also: potency is read from the fitted curve at half-maximal effect
VACV Venus inh – vaccinia inhibition (Venus reporter); Vaccinia virus Venus reporter expression, fluorescence; AID 720580; Potency, µM (top dose mostly 36.5 µM), for inactives: top-dose activity change, negative = inhibition, actives largely listed as inhibitors; actives 0.46% (n = 330,000); calls by dose curve; tested in A549 cells; also: potency is read from the fitted curve at half-maximal effect; nearly all actives have a fitted effect of over 30% in size
HCMV inh – human cytomegalovirus inhibition; HFF cells, HCMV-luciferase reporter, 72 h; active compounds read low; activity change, negative = inhibition, % at 57.5 µM; actives 4.5% (n = 410,000); AID 1259415; in the data active = activity change below about -60%; inconclusive = no clear call, values can overlap the other calls; inactive = above about -39%
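Human foreskin fibroblasts infected with luciferase-reporter HCMV at MOI 1 PFU/cell, compounds at two doses. Luciferase measured 72 h post infection; normalized to buffer-only basal and Salinomycin (10uM) controls.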
FMDV antiviral – blocks foot and mouth disease virus | AID 1159524 | actives 1.2% (n = 410,000) | Potency, µM (titrated, usually from 57.9 µM), for the others: top-dose activity change, negative = inhibition, hits mostly inhibitors | FMDV antiviral cell-based qHTS; calls by dose curve; tested in HEK293T cells; also: read-out not given here; potency is read from the fitted curve at half-maximal effect; nearly all actives have a fitted effect of over 45% in size
VACV mCherry inh – vaccinia inhibition (mCherry reporter); Vaccinia virus mCherry reporter infection, fluorescence; Potency, µM (highest dose often 36.5 µM), inactives show top-dose activity change, negative = inhibition, usual class: inhibitors; actives 0.63% (n = 310,000); AID 720579; calls by dose curve; tested in A549 cells; also: potency is read from the fitted curve at half-maximal effect; nearly all actives have a fitted effect of over 35% in size
The depositor's hits bear a star; i = inactive; u = inconclusive; x = no result shown; ! = repeats disagree; [ ] = remark or other dose. % is scaled to controls: 0 for no effect and ±100 for the full control effect.

SMILES | Lassa entry inh | Marburg entry inh | VACV Venus inh | HCMV inh | FMDV antiviral | VACV mCherry inh
Oc1c(C(Nc2nccs2)c2ccc(C(F)(F)F)cc2)ccc2cccnc12 (stereo not given) | u | 4.5µM* | u | 0 | u | 7.1µM*
CCOc1ccc(CCN2C(=O)C(=O)N([C@@H](Cc3ccc(O)cc3)CN3CCC[C@H]3CN3C(=O)C(=O)NC[C@@H]3Cc3ccccc3)C[C@@H]2Cc2ccc(O)cc2)cc1 | x | x | -3% | -23 | -5% | -6%
COc1ccc(C(=O)NCCSc2ccccn2)cc1 | 14µM* | u | -38% | 30 | u | x
COCCn1c(SCC(=O)Nc2nc(C)c(Cl)cc2Cl)nc2ccccc21 | 23µM* | u | -8% | u | -2% | -14%
CC(Sc1nc(-c2ccccc2)c(C#N)c(=O)[nH]1)C(=O)Nc1ccc(F)cc1 (stereo not given) | 6%[46.1 µM] | -9%[46.1 µM] | -8% | -13 | -11% | -2%
Cc1ccc(C)c(NC(=S)Nc2cccnc2)c1 | -3% | u | -10% | -1 | -10% | -5%
CCCc1nn2c(=O)cc(COC(=O)c3ccco3)nc2s1 | -1%[46.1 µM] | x | -2% | 15 | 53% | -14%
CCc1ccccc1NC(=O)CCc1c(C)nc2cc(-c3ccccc3)nn2c1C | 8%[46.1 µM] | 2%[46.1 µM] | 0% | -23 | -26% | -20%
CN(C/C=C/C#CC(C)(C)C)Cc1cccc2ccccc12 | x | x | -21% | -80* | u | -6%
Cc1cc(C(=O)NC2CCCc3c2cnn3-c2cccc(C)c2C)no1 (stereo not given) | u | u | 2% | -97* | -17% | u
Cc1ccc(C(=O)NC(=S)Nc2ccc(NC(=O)c3cccs3)cc2)cc1[N+](=O)[O-] | 5% | -20% | -19% | -78* | u | -10%
CC(=O)NC1=C(C#N)C(c2ccccc2)c2c(ccc3ccccc23)O1 (stereo not given) | u | 10µM* | u | 32 | -7% | u
O=C(CSc1nc2ccsc2c(=O)n1Cc1ccccc1F)NCc1ccccc1Cl | -2%[46.1 µM] | x | -5% | -91* | -13% | 2%
COc1cccc(CC(=O)n2nc(N)c3cc4ccc(OC)cc4nc32)c1 | x | x | -23% | 55 | -24% | u
CNC(=O)COc1ccc(Nc2nnc(-c3ccc(C)c(S(=O)(=O)NC(C)(C)C)c3)c3ccccc23)cc1 | u | x | -26% | u | 27% | -29%
O=c1c2ccccc2oc2cc(C#CC3(O)CCCCC3)ccc12 | x | x | -25% | -80* | 11µM* | -15%
O=C(CCl)N1CCN2C(=O)c3ccccc3C12c1ccc(Cl)cc1 (stereo not given) | -5% | u | -5% | -115* | 10µM* | 4%
COc1ccc(CN2CCN(S(=O)(=O)c3ccc(F)cc3)CC2)cc1OC | -24% | -1% | -17% | -60* | -30% | -9%
Nc1nonc1C(=O)N/N=C/c1ccc(Br)o1 | 2% | 3%[46.1 µM] | -8% | 19 | 42% | -12%
COc1cc2c(c(OC)c1OC)[C@@]1(c3ccccc3)CCCCC[C@H]1[C@@H]2NC(=O)C(F)(F)F | -29%[14.3 µM] | -13%[14.2 µM] | x | x | x | x
Nc1c(-c2ccccc2)c(CSc2nc3ccccc3[nH]2)nn1-c1ccc(Cl)cc1 | u | u | u | -39 | 0% | -23%
CC(C)(C)CC(C)(C)NC(=O)C(Nc1ccccc1)c1ccccc1F (stereo not given) | x | x | x | 48 | x | x
C=C1C(=O)[C@@]23C[C@H]4[C@@H]5[C@@]6(C)CCC[C@@]57[C@@H]2[C@@H](O)[C@@H]1C[C@H]3[C@H]7N4C6 | x | x | u | -77* | 25µM* | u
CCc1sc(C(=O)Nc2ccccc2N2CCOCC2)cc1C | -14%[46.1 µM] | -26%[46.1 µM] | -13% | -75* | -11% | i
CCc1ccc(NC(=O)CCCc2nnc3n(CC(C)C)c(=O)c4sccc4n23)cc1 | -2%[46.1 µM] | x | -4% | -26 | -8% | -5%
CCN1CCN(Cc2ccc(NC(=O)c3ccc(C)c(NC(=O)c4ccc5n[nH]nc5c4)c3)cc2C(F)(F)F)CC1 | x | x | -20% | 36 | 0% | i
O=C(CCCN1C(=O)/C(=C/c2cccc(Br)c2)SC1=S)Nc1ccccn1 | -10% | u | x | -101* | 0% | x
Cc1ccn2c(C(=O)c3ccc(Cl)cc3)cnc2c1 | 18µM* | u | -4% | 33 | -12% | -8%
COc1cc2c(cc1OC)/C(=C/c1ccc(N(C)C)cc1)C=C2 | x | x | -18% | x | x | -7%
CC(=O)Nc1ccc(S(=O)(=O)Nc2cccc(-c3ccc(N4CCCCCC4)nn3)c2)cc1 | -24%[46.1 µM] | x | -2% | 50 | 50% | -14%
